In all, about 24,000 sequences were measured (“enrichment r”: median about 0.99, highest 2% from about 3.7 on). The sample as a whole holds a higher share of the highest values than the screen did.
T1: UNK ZnF1-3 (human, UniProt Q9C0B0 31-174)
T1 sequence: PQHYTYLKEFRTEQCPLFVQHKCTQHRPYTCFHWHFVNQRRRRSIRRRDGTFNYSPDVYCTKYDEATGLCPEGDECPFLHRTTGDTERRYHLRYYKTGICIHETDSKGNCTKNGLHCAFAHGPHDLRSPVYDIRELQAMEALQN

B1: chrX:12734859:12734860:+_ENSMUSG00000031010_ENSMUST00000089302|mus_hu|motif|central (ssRNA)
RNA: GGGAGUUCUACAGUCCGACGAUCAUCACUGGCAGAGCCACGGACUACUUUCUUUGUGUGAAAUCCUGUAGUAAAGAGGAACCGGGCAGCAAGUUGAAUACUGAUCAUAGUGAUUUCUUCUGCUUCAGGCAACAGGUGAUCUUGCAACAGAGGAUUGAGCAUCA
B2: chr8:21961785:21961786:+_ENSG00000158863_ENST00000289921|hu_mus|FALSE|FALSE (ssRNA)
RNA: GGGAGUUCUACAGUCCGACGAUCCCAUGCAAAUGCCAAAGUGCAUUGAGUAUUGCCCAGCCUCUCAAACGAGUACAAAUCUCAAGUGUAGACCCACUCCACCAAGAUCUGCUCCUGUCCCACACCAGCACCCAUGUGUACUCACAACAGAGGAUUGAGCAUCA
B3: 131934741_131943559_139_3pUTR_ENSG00000108010_ENST00000331244|human|control|control (ssRNA)
RNA: GGGAGUUCUACAGUCCGACGAUCUUCUUUAGCUAACUCUGCCAUAACUUCGUUCAUCUGUGCACACUGUGGAGCCCAUGGUGCCCAGAAAUGGACCACAAGGAGGGACUUGGCUUUGAGGCGCAGCAGCUCCUCAAACUGCCCCAACAGAGGAUUGAGCAUCA
B4: 88753824_88753944_1043_CDS_ENSMUSG00000053333_ENSMUST00000065694|mouse|control|control (ssRNA)
RNA: GGGAGUUCUACAGUCCGACGAUCGGCAAAAUUACAGUCCUCCUUCCAGUCUAUGAUGCGGCAGAUGAACAGCGUGUUGGCAAAGUCUUUAGGUCGGGUCAUGAAGUCCUGGGGACAGUCCUUGAGAGGUACGUAAAUUCUAGGCAACAGAGGAUUGAGCAUCA
B5: chr5:108714581:108714582:-_ENSG00000198961_ENST00000361557|hu_hu|FALSE|FALSE (ssRNA)
RNA: GGGAGUUCUACAGUCCGACGAUCUGAAAGACCAGUGUAUGCCUCUGCCUCUCUGUUUUCCAACUCAAAUACUGUAUUGCCUAAUGAUUCCUGGUAUCUACUACCUUCCACGACUUCUGCAGAAAGUUGAAGAUGGUCAUUAUCCAACAGAGGAUUGAGCAUCA
B6: chr15:31520727:31520728:-_ENSMUSG00000022234_ENSMUST00000022842|mus_mus|FALSE|FALSE (ssRNA)
RNA: GGGAGUUCUACAGUCCGACGAUCAGUUUAUUCUUCAGAUUCUCCAGGCUUACGGAUGUCAUCAAUCUUCAGAAUCAUCCUAACCAUCUGGGUGGCAAGAGAGAUCUGCUGCUUUUUGCCAAUCAAGGUUUCUAUGACAUGCUGCAACAGAGGAUUGAGCAUCA
B7: 86370578_86370698_3324_CDS_ENSMUSG00000021244_ENSMUST00000021670|mouse|control|control (ssRNA)
RNA: GGGAGUUCUACAGUCCGACGAUCUGGCCUCACAAACACCCUGUCCCGGUUGCCUUCUCCUCUGUUCAUUUUCUCACGACUGUCUUCUCUUCUACCCAUCAUUUUAUCAUGGAAAUCUUCUUGCUUGACCAGACCUGGACCACGCAACAGAGGAUUGAGCAUCA
B8: chr7:26236612:26236613:-_ENSG00000122566_ENST00000356674|hu_mus|motif|central (ssRNA)
RNA: GGGAGUUCUACAGUCCGACGAUCAACAAACAGCUUCUUCACAGUCACAUGGGCUCCUGGUUUUCCAGACUCCUCUCUUGCGGCAGCACGUUUUGGCUCAACUACCCUGCCAUCAAUGGAAUGGGGCCUUGCAGCCAUGGCAGCCAACAGAGGAUUGAGCAUCA
B9: chr1:163117127:163117128:-_ENSG00000143248_ENST00000313961|hu_mus|hu_hu_hu_mus_False|1_18 (ssRNA)
RNA: GGGAGUUCUACAGUCCGACGAUCUGCUACAAAGGAUGUAACUCAACUCACAGGGCAACUUUUGGAAGCCUGACCAGAUGACUACUUGAUUAGCUCCUUAUAAAAUUCAGAGCGCACAAAGCGAGGCAGAGAAUCCUUUUCCAUCAACAGAGGAUUGAGCAUCA
B10: chr16:45382771:45382772:-_ENSMUSG00000022661_ENSMUST00000163230|mus_mus|mus_mus_mus_hu_True|18_88 (ssRNA)
RNA: GGGAGUUCUACAGUCCGACGAUCCUGGGUCAUGUUAUAAGACAAAUGGAUAGGGAGGGCAUGCUUCUCAAAAAAUGUGAGCUAUUGUCUAAGACUAACAAUAUUUAUCUAGCUAUAUAAAAAUAAGAAAUGAAUAAGUUAAGACAACAGAGGAUUGAGCAUCA
B11: chr18:56819859:56819860:+_ENSG00000166562_ENST00000588875|hu_mus|hu_hu_hu_mus_True|38_38 (ssRNA)
RNA: GGGAGUUCUACAGUCCGACGAUCAACCUUGAUUACUCUGUGAACUAUCGGAAUGUCUCUUCCUUCAACCUUAAAAACAACUAUUUCACCAGCUCUGAUUGGGUCUUCCCGGAAAUUCGUGAGGAACAGCAGAUCUCCUCUGUGCAACAGAGGAUUGAGCAUCA
B12: 78791426_78796734_1209_CDS_ENSMUSG00000033088_ENSMUST00000109689|mouse|control|control (ssRNA)
RNA: GGGAGUUCUACAGUCCGACGAUCACUGCCAGAAUUCUCCUUCCUCUGGCCUGCUGUGUCUCCUCGGGCUGGGGACCUGGUGGCCUUUCGAGCACUGUCAGCUCUCAGUCCCUCCUGAGGCCUCCUUGGGAUCAUCUCUGUGAGCAACAGAGGAUUGAGCAUCA
B13: chr7:141450121:141450122:+_ENSG00000106028_ENST00000265304|hu_mus|hu_hu_hu_mus_True|28_98 (ssRNA)
RNA: GGGAGUUCUACAGUCCGACGAUCUCAUCCGUUCUAUUCCUUCUCUUUUGUCUGGUCACUCAGAAAUAUAAUGUUAUCAGCUAUGAUUGUUGUUGCUUGCCGCCUCACAUUAUUUUUAUCCAUGUACUCGCCAUAGUCCACUUUCAACAGAGGAUUGAGCAUCA
B14: 180848183_180848303_6210_CDS_ENSMUSG00000026494_ENSMUST00000161017|mouse|control|control (ssRNA)
RNA: GGGAGUUCUACAGUCCGACGAUCAUUGGACCUUUUCUUUUGGUUUUUGAGGCUCCUGCAUCUCCCUCCCACGGAGCUGCUGUUCUCGCUCAUGGAGUCCUGGGCUGAGGAUGCACUGCCGGUGGCCUCGCUGUCUCUCAUCAUCAACAGAGGAUUGAGCAUCA

Each binder was assayed against T1, UNK ZnF1-3 (assay: nsRBNS (natural sequence RNA bind-n-seq); RBNS binding buffer (assumed for nsRBNS): 25 mM Tris pH 7.5, 150 mM KCl, 3 mM MgCl2, 0.01% Triton X-100, 500 ug/ml BSA, 20 U/ml SUPERase-In, 4 C; UNK is unkempt and MSI1 is Musashi-1; names of the RNAs are library labels; protein concentration not given here; high values mean tight binding).

| Binder | binding signal [enrichment R] |
| --- | --- |
| B1 | 1.47 |
| B2 | 1.22 |
| B3 | 0.775 |
| B4 | 1.63 |
| B5 | 0.745 |
| B6 | 0.637 |
| B7 | 0.682 |
| B8 | 0.995 |
| B9 | 1.28 |
| B10 | 4.85 |
| B11 | 0.808 |
| B12 | 0.647 |
| B13 | 0.444 |
| B14 | 0.445 |
